Experimental data from PubChem BioAssay (Tox21).
Records with an inconclusive call do not appear. Entries that show only a call come without a potency. Calls of active or inactive are those of the source. Unless noted, calls come from the whole dose curve.

How the values were obtained:
[1] = Nuclear factor erythroid 2-related factor 2/antioxidant responsive element (Nrf2/ARE) small molecule agonists: luciferase reporter gene qHTS assay in human keratinocytes (AID 1919969); note: nearly all actives have a fitted effect of over 35% in size; note: potency is the fitted concentration of half-maximal effect
[2] = target: Gonadotropin-releasing hormone receptor (Homo sapiens) (UniProt P30968); experiment: Human gonadotropin-releasing hormone receptor (GnRHR) small molecule agonists, calcium flux assay in GnRHR-HEK293 cells (AID 1920063); note: nearly all actives have a fitted effect of over 35% in size
Chain of Gonadotropin-releasing hormone receptor (Homo sapiens) (P30968 whole entry, looked up): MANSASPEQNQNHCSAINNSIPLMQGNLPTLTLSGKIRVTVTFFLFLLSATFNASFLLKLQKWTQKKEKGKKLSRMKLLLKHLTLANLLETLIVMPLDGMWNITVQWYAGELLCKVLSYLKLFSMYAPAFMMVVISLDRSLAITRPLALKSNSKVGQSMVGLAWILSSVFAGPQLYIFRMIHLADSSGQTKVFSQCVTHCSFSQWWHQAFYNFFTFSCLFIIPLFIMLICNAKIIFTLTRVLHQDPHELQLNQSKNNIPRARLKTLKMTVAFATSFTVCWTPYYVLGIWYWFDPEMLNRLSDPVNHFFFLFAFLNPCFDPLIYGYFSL
Procedure, shortened: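 We seeded human GnRHR-expressing HEK293 cells for 18 hours, loaded them with calcium dye for an hour at 37 C, added test compounds, and recorded fluorescence intensity kinetically for three minutes.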

[3] = target: KiSS-1 receptor (Homo sapiens) (UniProt Q969F8); experiment: Human kisspeptin (KISS1R) small molecule agonists, calcium flux assay in KISS1R-HEK293 cells (AID 1920064; active = well fitted activation curve with a large enough effect in the repeat runs)
Chain of KiSS-1 receptor (Homo sapiens) (Q969F8 whole entry, looked up): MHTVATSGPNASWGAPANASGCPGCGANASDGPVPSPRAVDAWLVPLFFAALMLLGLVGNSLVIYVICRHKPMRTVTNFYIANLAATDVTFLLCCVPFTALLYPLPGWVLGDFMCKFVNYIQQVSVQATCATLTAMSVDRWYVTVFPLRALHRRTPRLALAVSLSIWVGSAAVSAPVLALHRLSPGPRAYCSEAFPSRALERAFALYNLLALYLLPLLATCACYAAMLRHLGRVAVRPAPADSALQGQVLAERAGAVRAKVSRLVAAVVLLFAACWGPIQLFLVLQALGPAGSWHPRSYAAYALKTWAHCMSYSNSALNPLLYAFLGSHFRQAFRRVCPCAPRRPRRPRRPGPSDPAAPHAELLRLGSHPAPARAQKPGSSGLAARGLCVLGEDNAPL
Procedure, shortened: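 Kinetic calcium assay, 1 s sampling over 3 min at Ex/Em 480/540, in HEK293 cells engineered with human KISS1R; compounds delivered in DMSO after 1 h dye loading.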

[4] = G protein-coupled receptor (GPCR) small molecule agonists, calcium flux assay: HEK293 wild type cell line counter screen (AID 1920065)
Procedure, shortened: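 Calcium-sensitive dye, loaded 1 h at 37 C into cells cultured 18 h, reports compound-evoked calcium release as fluorescence (Ex/Em 480/540), measured over 3 min. Agonist mode; 15-point titrations, triplicate.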

[5] = p53 small molecule agonists, cell-based qHTS assay with human liver microsomes (AID 1963577);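 note: p53 response element beta-lactamase reporter cells with liver microsomes plus NADPH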
Procedure, shortened: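 With metabolic activation: human liver microsomes (0.5 mg/mL final) plus NADPH (0.5 mg/mL final) added alongside compounds to p53RE-bla cells; 16 h 37 C exposure; beta-lactamase read by LiveBLAzer fluorescence.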

[6] = p53 small molecule agonists, cell-based qHTS assay with human liver microsomes: qHTS cell viability counter screen (AID 1963579); note: nearly all actives have a fitted effect of over 45% in size
Procedure, shortened: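 Metabolic activation used human liver microsomes and NADPH, both 0.5 mg/mL final, over 16 hours at 37 C on p53RE-bla cells (4,000/well). Cytotoxicity measured by CellTiter-Glo luminescence, 30 min at room temperature.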

[7] = p53 small molecule agonists, cell-based qHTS assay with rat liver microsomes: qHTS cell viability counter screen (AID 1963580); note: nearly all actives have a fitted effect of over 45% in size
Procedure, shortened: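 In HCT-116 cells carrying a p53 response element-bla reporter, compounds were metabolically activated in situ by rat liver microsomes with NADPH over 16 h. Cell ATP content then served as the cytotoxicity measure.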

[8] = p53 small molecule agonists, cell-based qHTS assay: qHTS cell viability counter screen (AID 1963581); note: nearly all actives have a fitted effect of over 45% in size; note: potency is the fitted concentration of half-maximal effect
Procedure, shortened: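 Following 5 h attachment, HCT-116 p53RE-bla cells took up compound for 16 h at 37 C; the reporter was read with B/G FRET substrate (2 h RT), and viability then via CellTiter-Glo ATP luminescence.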

[9] = p53 small molecule agonists, cell-based qHTS assay (AID 1963582; active = well fitted activation curve with a large enough effect in the signal ratio in the repeat runs, not every such curve was filed as active; the % refers to the signal ratio)
Procedure, shortened: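 In this cell-based concentration-response screen, a p53 response element drives beta-lactamase; cells received DMSO-borne compounds after 5 h culture and were incubated a further 16 h before FRET substrate development.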

[10] = target: 5-hydroxytryptamine receptor 2A (Homo sapiens) (UniProt P28223); experiment: 5-hydroxytryptamine receptor 2A (HTR2A) small molecule antagonists, cell-based qHTS assay (AID 1963586); note: nearly all actives have a fitted effect of over 45% in size; note: potency is the fitted concentration of half-maximal effect
Chain of 5-hydroxytryptamine receptor 2A (Homo sapiens) (P28223 whole entry, looked up): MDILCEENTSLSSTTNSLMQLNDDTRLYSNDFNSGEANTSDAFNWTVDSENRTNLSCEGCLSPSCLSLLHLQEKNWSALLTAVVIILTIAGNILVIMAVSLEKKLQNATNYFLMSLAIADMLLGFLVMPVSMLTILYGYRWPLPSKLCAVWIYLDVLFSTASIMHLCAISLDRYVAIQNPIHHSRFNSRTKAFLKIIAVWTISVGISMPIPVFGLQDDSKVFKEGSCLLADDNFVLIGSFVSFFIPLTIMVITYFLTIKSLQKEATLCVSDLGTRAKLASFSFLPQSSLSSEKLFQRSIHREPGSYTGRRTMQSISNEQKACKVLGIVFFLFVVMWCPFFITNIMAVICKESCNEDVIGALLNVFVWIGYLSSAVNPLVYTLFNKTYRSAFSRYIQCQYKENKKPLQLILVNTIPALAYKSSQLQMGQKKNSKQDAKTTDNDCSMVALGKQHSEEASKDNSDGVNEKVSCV
Procedure, shortened: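 Antagonist-mode intracellular calcium assay: DOI (4 nM) added after 5 min compound pre-incubation at room temperature to dye-loaded HTR2A-CHO cells. Fluorescence followed for 3 min, sampled every second.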

[11] = target: 5-hydroxytryptamine receptor 2A (Homo sapiens) (UniProt P28223); experiment: 5-hydroxytryptamine receptor 2A (HTR2A) small molecule agonists, cell-based qHTS assay (AID 1963587); note: nearly all actives have a fitted effect of over 30% in size
Procedure, shortened: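 HTR2A-CHO cells, plated 18 h at 37 C/5% CO2, dye-loaded 1 h at 37 C; compounds in DMSO added by pin tool (agonist mode). Intracellular calcium flux read as kinetic fluorescence on FDSS over 2 min at 1 s intervals.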

[12] = target: Muscarinic acetylcholine receptor M1 (Homo sapiens) (UniProt P11229); experiment: Cholinergic receptor muscarinic 1 (CHRM1) small molecule antagonists, cell-based qHTS assay (AID 1963588); note: nearly all actives have a fitted effect of over 40% in size
Chain of Muscarinic acetylcholine receptor M1 (Homo sapiens) (P11229 whole entry, looked up): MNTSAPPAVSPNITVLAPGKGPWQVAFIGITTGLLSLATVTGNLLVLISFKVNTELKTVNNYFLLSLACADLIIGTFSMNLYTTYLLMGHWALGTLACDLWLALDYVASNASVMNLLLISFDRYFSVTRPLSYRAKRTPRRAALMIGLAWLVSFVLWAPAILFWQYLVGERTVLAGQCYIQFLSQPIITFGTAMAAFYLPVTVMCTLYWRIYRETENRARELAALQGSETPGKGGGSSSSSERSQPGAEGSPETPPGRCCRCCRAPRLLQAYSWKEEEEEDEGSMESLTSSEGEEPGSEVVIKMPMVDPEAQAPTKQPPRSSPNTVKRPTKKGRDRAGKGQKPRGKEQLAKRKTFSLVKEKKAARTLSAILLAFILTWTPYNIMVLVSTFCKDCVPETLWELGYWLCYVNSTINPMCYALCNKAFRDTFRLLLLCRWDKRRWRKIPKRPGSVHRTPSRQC
Procedure, shortened: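 CHRM1-CHO calcium-flux assay, antagonist mode. Cells were seeded 18 h, dye-loaded 1 h at 37 C and given compound for 5 min at RT, then acetylcholine was added at 50nM. FDSS fluorescence was read 3 min; 15 concentrations, three runs.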

[13] = target: Muscarinic acetylcholine receptor M1 (Homo sapiens) (UniProt P11229); experiment: Cholinergic receptor muscarinic 1 (CHRM1) small molecule agonists, cell-based qHTS assay (AID 1963589); note: nearly all actives have a fitted effect of over 35% in size
Procedure, shortened: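 Measures agonist-induced intracellular calcium rise. Stable human CHRM1 CHO line, 1 h dye load at 37 C, compounds from DMSO, kinetic fluorescence read.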

[14] = cAMP Responsive Elements (CRE) small molecule agonists, cell-based qHTS assay (AID 1963590)
Procedure, shortened: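 A CRE-responsive beta-lactamase reporter in HEK 293T cells was used. Treatment ran 3 h at 37 C; detection used LiveBLAzer B/G FRET substrate for 2 h at room temperature.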

[15] = cAMP Responsive Elements (CRE) small molecule antagonists, cell-based qHTS assay (AID 1963591; active = well fitted inhibition curve with a large enough effect in the signal ratio in the repeat runs, not every such curve was filed as active; the % refers to the signal ratio)
Procedure, shortened: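 HEK293T cells carrying a CRE-driven beta-lactamase reporter receive compound and NKH477 (0.25 uM final) for 3 h. Fluorescence from LiveBLAzer B/G FRET substrate is read after 2 h at room temperature.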

[16] = target: Beta-2 adrenergic receptor (Homo sapiens) (UniProt P07550); experiment: Adrenergic beta2 receptor (ADRB2) small molecule antagonists, cell-based qHTS assay (AID 1963592); note: series mostly up to about 92 µM; nearly all actives have a fitted effect of over 50% in size
Chain of Beta-2 adrenergic receptor (Homo sapiens) (P07550 whole entry, looked up): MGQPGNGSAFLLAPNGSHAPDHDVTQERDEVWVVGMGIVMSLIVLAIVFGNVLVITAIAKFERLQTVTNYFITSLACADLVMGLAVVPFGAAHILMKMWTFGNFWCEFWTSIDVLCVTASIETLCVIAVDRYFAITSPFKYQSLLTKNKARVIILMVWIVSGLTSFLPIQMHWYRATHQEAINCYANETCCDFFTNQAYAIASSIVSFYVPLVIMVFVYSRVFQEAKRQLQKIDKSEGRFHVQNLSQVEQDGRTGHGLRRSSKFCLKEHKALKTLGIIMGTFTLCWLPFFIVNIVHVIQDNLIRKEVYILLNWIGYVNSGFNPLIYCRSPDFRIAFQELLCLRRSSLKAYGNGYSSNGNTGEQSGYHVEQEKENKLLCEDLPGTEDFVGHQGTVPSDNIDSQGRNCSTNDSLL
Procedure, shortened: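 Cells (CHO, stable ADRB2 overexpression) incubated 18-20hr at 37C; compounds added from DMSO; agonist mix (1nM isoproterenol, 100uM IBMX, 25uM Ro-20-1724) added; 0.5hr RT; d2-cAMP and anti-cAMP-cryptate added; 1hr RT; 665/615 nm read.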

[17] = target: D(2) dopamine receptor (Homo sapiens) (UniProt P14416); experiment: Dopamine D2 receptor (DRD2) small molecule agonists, cell-based qHTS assay (AID 1963594); note: nearly all actives have a fitted effect of over 35% in size
Chain of D(2) dopamine receptor (Homo sapiens) (P14416 whole entry, looked up): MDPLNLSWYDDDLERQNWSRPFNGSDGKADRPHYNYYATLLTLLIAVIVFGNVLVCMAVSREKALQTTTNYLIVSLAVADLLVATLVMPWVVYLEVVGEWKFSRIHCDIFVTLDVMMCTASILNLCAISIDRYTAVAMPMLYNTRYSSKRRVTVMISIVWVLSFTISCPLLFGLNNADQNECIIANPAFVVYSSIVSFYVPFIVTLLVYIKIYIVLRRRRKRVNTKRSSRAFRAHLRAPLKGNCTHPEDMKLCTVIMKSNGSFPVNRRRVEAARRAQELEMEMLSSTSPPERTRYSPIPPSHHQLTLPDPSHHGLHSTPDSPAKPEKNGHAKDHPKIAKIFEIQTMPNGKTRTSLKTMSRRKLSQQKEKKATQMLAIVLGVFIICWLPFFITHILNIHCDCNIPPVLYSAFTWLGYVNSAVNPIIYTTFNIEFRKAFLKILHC
Procedure, shortened: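 HEK293 cells stably expressing DRD2 were cultured 24 h at 37 C, then given Ro20-1724 (0.1 mM final) and compounds for 10 min at room temperature. NKH477 (200nM) was then added for 30 min. cAMP was read by HTRF.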

[18] = target: D(2) dopamine receptor (Homo sapiens) (UniProt P14416); experiment: Dopamine D2 receptor (DRD2) small molecule antagonists, cell-based qHTS assay (AID 1963595; active = well fitted inhibition curve with a large enough effect in the signal ratio in the repeat runs, with a control signal flat; the % refers to the signal ratio)
Procedure, shortened: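 In this cell-based antagonist screen, compounds act for 10 min at room temperature before a 30 min challenge with 12 nM quinpirole and 200 nM NKH477. cAMP is quantified by HTRF competition in DRD2-HEK293 cells containing 0.1 mM Ro20-1724.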

[19] = p53 small molecule agonists, cell-based qHTS assay with rat liver microsomes (AID 1963578)
Procedure, shortened: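 Metabolic activation by rat liver microsomes and NADPH, each 0.5 mg/mL final, added right after compounds to p53RE-bla reporter cells (4,000/well, plated 5 h earlier). 16 h at 37 C, then LiveBLAzer substrate for 2 h at room temperature in the dark; fluorescence read-out.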

[20] = target: Beta-2 adrenergic receptor (Homo sapiens) (UniProt P07550); experiment: Adrenergic beta2 receptor (ADRB2) small molecule agonists, cell-based qHTS assay (AID 1963593);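 note: CHO cells stably overexpressing human ADRB2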
Procedure, shortened: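 CHO cells stably over-expressing ADRB2 were plated overnight at 37C, then dosed with compounds plus a stimulation mix containing 100uM IBMX and 25uM Ro-20-1724 for 0.5hr at room temperature. cAMP was measured by HTRF competition, 1hr.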

Compound | Potency [1] | Potency [2] | Potency [3] | Potency [4] | Potency [5] | Potency [6] | Potency [7] | Potency [8] | Potency [9] | Potency [10] | Potency [11] | Potency [12] | Potency [13] | Potency [14] | Potency [15] | Potency [16] | Potency [17] | Potency [18] | Potency [19] | Potency [20]
Cc1cc(C)cc(OP(=O)(Oc2cc(C)cc(C)c2)Oc2cc(C)cc(C)c2)c1 | inactive | inactive | inactive | inactive | inactive | inactive | inactive | inactive | inactive | inactive | inactive | inactive | inactive | inactive | inactive | inactive | inactive | inactive | – | –
N#CCc1ccc(Cl)cc1 | inactive | inactive | inactive | inactive | inactive | inactive | – | inactive | inactive | inactive | inactive | – | inactive | inactive | inactive | inactive | inactive | inactive | inactive | –
CCCOCC(=Nc1ccc(Cl)cc1C(F)(F)F)n1ccnc1 | 27.3 µM (active) | inactive | inactive | inactive | inactive | inactive | – | – | – | – | – | – | – | – | – | inactive | – | – | inactive | inactive
C[C@]12CC[C@H](O)C[C@H]1CC[C@@H]1[C@@H]2C[C@@H](O)[C@]2(C)[C@@H](C3=CC(=O)OC3)CC[C@]12O | 3.44 µM (active) | inactive | inactive | inactive | inactive | – | – | 1.82 µM (active) | – | inactive | inactive | inactive | inactive | – | – | – | inactive | inactive | inactive | –
COc1cccc2c1cc([N+](=O)[O-])c1c(C(=O)O)cc3c(c12)OCO3 | 12.2 µM (active) | inactive | inactive | inactive | inactive | inactive | – | inactive | – | inactive | inactive | inactive | inactive | – | – | inactive | inactive | – | inactive | –
Cc1cc(SCc2sc(-c3ccc(C(F)(F)F)c(F)c3)nc2C)ccc1OCC(=O)O | 61.1 µM (active) | inactive | inactive | inactive | inactive | inactive | – | inactive | – | 42.1 µM (active) | – | – | inactive | – | – | inactive | inactive | inactive | inactive | –
ClC(Cl)=C(c1ccc(Cl)cc1)c1ccccc1Cl | inactive | inactive | inactive | inactive | inactive | inactive | – | inactive | – | – | inactive | inactive | inactive | – | inactive | inactive | inactive | – | inactive | –
